About 2,500 (1.9%) of roughly 130,000 compounds were called active. The sample holds actives, similar compounds and a random draw of the others, so the mix is not that of the screen.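 How the source made its calls: active means signal ratio slope over the read window, or its plate-corrected B-score, at least 3 SD from the plate mean, either direction; inactive means the rest.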

ATP-sensitive inward rectifier potassium channel 1 (Homo sapiens), sequence (P48048 whole entry, looked up): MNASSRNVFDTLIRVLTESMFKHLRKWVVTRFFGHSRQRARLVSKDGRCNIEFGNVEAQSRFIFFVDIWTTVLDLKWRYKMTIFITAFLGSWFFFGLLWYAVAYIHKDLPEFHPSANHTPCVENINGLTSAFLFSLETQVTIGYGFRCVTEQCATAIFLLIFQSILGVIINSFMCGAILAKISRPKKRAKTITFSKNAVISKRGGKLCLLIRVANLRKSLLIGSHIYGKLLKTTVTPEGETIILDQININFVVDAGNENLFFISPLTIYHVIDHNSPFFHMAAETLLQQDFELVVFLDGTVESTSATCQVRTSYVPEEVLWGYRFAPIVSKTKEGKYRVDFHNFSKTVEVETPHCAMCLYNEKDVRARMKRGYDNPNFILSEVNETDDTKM

This assay has as its target ATP-sensitive inward rectifier potassium channel 1 (Homo sapiens) (UniProt P48048). Description: ROMK potassium channel modulators, primary screen, cell-based, thallium flux, MLSMR library (AID 1918).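 Further: B-score of the F/F0 ratio slope over 7 to 12 s after thallium.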 The following applies: Tet-inducible ROMK, thallium flux fluorescence; at 10 µM; actives lie on both sides.
In the case of `CS(=O)(=O)N(Cc1ccccc1Cl)c1ccc(C(=O)NCc2cccnc2)cc1`, the B-score is -0.455 (inactive).

In the case of `CN(C)c1nc(-c2cccnc2)nc(-c2ccc(Cl)cc2)c1C#N`, the B-score was -1.03 (inactive).

`Cc1ccnc(NC(=O)CCC(=O)N(CC(=O)NCc2ccccc2)Cc2ccco2)c1`: the B-score was -0.274 (inactive).

For the compound `Cc1cc(/C=C2/NC(=O)NC2=O)c(C)n1-c1cccnc1`, the B-score was 0.0128 (inactive).

As to `CN(C)c1cc(-c2ccc(F)cc2)oc(=O)c1Cl`, the B-score is 0.334 (inactive).

Turning to `CCn1cc(C(=O)NCc2ccc3c(c2)OCO3)c2cc(OC)c(OC)cc2c1=O`, the B-score was 2.18 (inactive).

As for `Cc1c(NC(=O)Nc2ccccc2)cccc1[N+](=O)[O-]`, the B-score was 1.03 (inactive).

With `CCC(=O)Nc1sc(C(=O)Nc2ccccc2)c(C)c1C(=O)OC`, the B-score is -1.11 (inactive).

As to `COC(=O)C1=CN(C)C=C(C(=O)OC)C1c1ccc(Cl)cc1Cl`, the B-score was 0.118 (inactive).

As for `CCN(CC)C(=O)CN(c1cccc(OC)c1)S(=O)(=O)c1ccc(C)cc1`, the B-score was 0.523 (inactive).

Regarding `Cc1cccc2cc(CN(C(=O)c3cccs3)c3ccccc3)c(=O)[nH]c12`, the B-score is 0.321 (inactive).

With `CN(C)c1ccc2c(=O)[nH][nH]c(=O)c2c1`, the B-score was 0.291 (inactive).

On to `CC1CCCN(S(=O)(=O)c2ccc(C(=O)Nc3nnc(-c4ccncc4)o3)cc2)C1` (centres undefined), for which the B-score is 0.153 (inactive).

Take `O=C(NCCCN1CCOCC1)c1ccccc1NS(=O)(=O)c1ccc(F)cc1`: the B-score was 0.243 (inactive).

Regarding `Cc1ccc(N(C(=O)C(F)(F)F)C(C(=O)NC2CCCCC2)c2ccncc2)cc1C` (centres undefined), the B-score is -0.0116 (inactive).

In the case of `O=C(COC(=O)c1cnccn1)Nc1cccc2ccccc12`, the B-score is 0.345 (inactive).

For `CC(C)C(=O)Nc1oc(-c2ccccc2)cc1C#N`, the B-score is -0.0567 (inactive).

Take `COc1cccc(C(=O)Nc2cccnc2)c1OC`: the B-score was 1.32 (inactive).

As to `CNC(=O)C(=O)N/N=C/c1ccccn1`, the B-score was 1.14 (inactive).

For the compound `CCOc1ccc(-n2cnnn2)cc1S(=O)(=O)N1CCC(C)CC1C` (centres undefined), the B-score was -3.15 (active).

Consider `Cc1cs/c(=N\N=C\c2ccc(O)cc2)n1Cc1ccco1`, for which the B-score is -2.07 (inactive).

As to `COc1ccc(C(=O)N2CC3(C)CC2CC(C)(C)C3)cc1OC` (centres undefined), the B-score was 0.464 (inactive).

Turning to `Cc1ccc(-c2csc(NC(=O)c3cnccn3)n2)cc1C`, the B-score is 1.18 (inactive).

On to `CCNC(=O)CC1C(=O)N(c2ccc(OC)cc2)C(=S)N1CCc1ccncc1` (centres undefined), for which the B-score is 0.277 (inactive).

With `CCCOc1ccc(C(=O)NCCc2ccccc2)cc1`, the B-score was 0.056 (inactive).

For `COc1cc(-n2c(C)nc3cc(C(=O)NCc4ccco4)ccc32)cc(OC)c1OC`, the B-score is 2.33 (inactive).

Regarding `CCOC(=O)Cc1csc(SCC(=O)NC(C)C23CC4CC(CC(C4)C2)C3)n1` (centres undefined), the B-score is -3.3 (active).

Consider `O=c1[nH]n2c(-c3ccccc3)nc(O)c2c2ccccc12`, for which the B-score was 2.45 (inactive).

In the case of `CCOC(=O)c1sc(=S)n(-c2cccc(OC)c2)c1N`, the B-score was -0.158 (inactive).

Regarding `O=C(CCC(=O)OCc1ccc(Cl)cc1)Nc1ccccc1`, the B-score is 1.21 (inactive).

Consider `Fc1ccc2[nH]c3c(N4CCN(Cc5ccc6c(c5)OCO6)CC4)ncnc3c2c1`, for which the B-score is -3.14 (active).

As for `CCN(CCn1cccn1)Cc1cn[nH]c1-c1ccc(OC)cc1F`, the B-score was 0.488 (inactive).

On to `Cc1cccc2cc(CN(Cc3nnnn3Cc3ccccc3)C3CCCC3)c(=O)[nH]c12`, for which the B-score is -4.07 (active).

As for `COc1cc2c(cc1OC)CN(C(=O)c1cc(=O)c3ccccc3o1)CC2`, the B-score was 2.64 (inactive).

On to `Cc1ccc(C(=O)C[n+]2cc(-c3ccccc3)n3c2CCCCC3)cc1`, for which the B-score was -3.3 (active).

`COc1ccc(CC(=O)Nc2cc(S(=O)(=O)N3CCCCC3)ccc2N2CCN(C)CC2)cc1`: the B-score is 0.269 (inactive).

On to `Cc1nn(C)c(Oc2ccccc2)c1[N+](=O)[O-]`, for which the B-score is 0.573 (inactive).

`NS(=O)(=O)c1ccc(CCNC(=O)c2ccc([N+](=O)[O-])cc2[N+](=O)[O-])cc1`: the B-score was 0.546 (inactive).

On to `COc1ccc(N=Cc2c(O)[nH]c3ccccc23)cc1OC`, for which the B-score is 2.81 (active).

For `Cc1ccc(C)c(-n2cc(CN3CCN(C(=O)c4ncn[nH]4)CC3)c(-c3ccccc3)n2)c1`, the B-score was -0.754 (inactive).

On to `Cc1ccccc1C(OCC(O)CN1CCCCC1CCO)c1ccccc1` (centres undefined), for which the B-score is -4.16 (active).

As to `O=C(N/N=C/c1ccc([N+](=O)[O-])cc1)c1c[nH]c2ccccc12`, the B-score is -0.0103 (inactive).

In the case of `O=C(COC(=O)CC1CC2CCC1C2)NC(=O)NC1CCCC1` (centres undefined), the B-score is -0.0323 (inactive).

On to `Cc1ccc2nc(COc3ccc(N(C)S(=O)(=O)c4ccccc4)cc3)cc(=O)n2c1`, for which the B-score is 0.648 (inactive).

As for `CCOC(=O)Cc1csc(NC(=O)CSc2ccc(Br)cc2)n1`, the B-score was -2.72 (active).

`COc1ccccc1/C=C/CN1CCC(CO)(Cc2ccccc2)CC1`: the B-score is -2.4 (active).

As to `O=C(C(Cl)Cl)N1CCN(c2ccccn2)CC1`, the B-score was 0.591 (inactive).

On to `OCC1(Cc2ccccc2C(F)(F)F)CCN(Cc2cccc3cnccc23)CC1`, for which the B-score is -2.15 (inactive).

On to `Cc1ccc(C2C3=C(Nc4[nH]n(-c5ccccc5)c(=O)c42)c2ccccc2C3=O)cc1` (centres undefined), for which the B-score was -2.43 (inactive).

Turning to `O=C1C(=O)N(c2ccccc2)c2ccccc21`, the B-score was 3.08 (active).

Regarding `CC1=C/C(=N\S(=O)(=O)c2ccccc2)C(C(C)C)=CC1=O`, the B-score was -2.34 (inactive).

With `COc1ccc(-c2ccc(CNCCCN3CCOCC3)o2)cc1Cl`, the B-score was -0.161 (inactive).

Regarding `Cc1noc(C)c1C(=O)OCC(=O)/C=C1\N(C)c2ccccc2C1(C)C`, the B-score was -0.053 (inactive).

For the compound `N#C/C(C(=S)Nc1ccccc1)=C1/NN=C(N2CCOCC2)N1c1ccccc1`, the B-score was 0.219 (inactive).

For the compound `C=CCn1c(COc2ccc(F)cc2)nnc1SCC(=O)Nc1cccc(S(N)(=O)=O)c1`, the B-score is 0.118 (inactive).

In the case of `CCC(CC)c1nnc(NC(=O)c2nn(C)c(=O)c3ccccc23)s1`, the B-score was -0.146 (inactive).

Take `CC(C)OC(=O)C(C#N)c1nc2ccccc2nc1N1CCN(Cc2ccc3c(c2)OCO3)CC1` (centres undefined): the B-score is -0.0869 (inactive).

`N#C/C(=C\c1ccccc1C(F)(F)F)C(=O)Nc1ccccc1F`: the B-score was -4.23 (active).

With `CC(C)(C)n1nnnc1C(c1ccc2ncccc2c1)N1CCSCC1` (centres undefined), the B-score is -0.18 (inactive).

For `Cc1ccc(C(=O)N2CCN(S(=O)(=O)N3CCOCC3)CC2)cc1`, the B-score is -0.0164 (inactive).

Regarding `CCCc1ccc(OCC(=O)NNC(=S)NC(=O)c2ccco2)cc1`, the B-score was 4.19 (active).

With `COCCn1c(Cc2cccn2C)nnc1SCC(=O)Nc1nccs1`, the B-score was -0.191 (inactive).

For the compound `Cn1c(-c2ccccc2)c[n+]2c1CCCCC2`, the B-score was 0.591 (inactive).

On to `CCOC(=O)c1ccc(N2C(=O)CC(N3CCN(C(=O)c4ccccc4)CC3)C2=O)cc1` (centres undefined), for which the B-score was -0.67 (inactive).

Regarding `CN(C)/C=C(/C(=O)c1ccccc1Cl)S(C)(=O)=O`, the B-score was 0.383 (inactive).

Consider `O=C(Nc1ccc(N2CCOCC2)cc1)c1ccc(-c2ccccc2[N+](=O)[O-])o1`, for which the B-score is 3.49 (active).

For the compound `CN(NC(=O)c1ccccc1F)c1nc(C(F)(F)F)nc2ccccc12`, the B-score was 2.83 (active).

For the compound `CC(C)OC(=O)CN1C(=O)C(=O)c2ccccc21`, the B-score is -0.327 (inactive).

Take `COc1cc2c(C(=O)N3CCN(C)CC3)c(CSc3ccccc3)n(C)c2cc1Br`: the B-score was -0.529 (inactive).

For the compound `CN(C)/C=C(/C(=O)c1ccccc1)S(=O)(=O)c1ccc(Cl)cc1`, the B-score is -0.0973 (inactive).

Turning to `COc1ccc(-c2onc(C)c2-c2ccc3c(c2)OCCO3)c(O)c1`, the B-score was -0.0517 (inactive).

As for `CCOC(=O)Cc1csc(NC(=O)CSc2nnc(-c3cccnc3)n2Cc2ccco2)n1`, the B-score is 0.0388 (inactive).

Turning to `O=C(/C=C/c1ccc(N2CCOCC2)cc1)c1ccccc1`, the B-score is -3.77 (active).

Consider `Cc1ccc(N(C(=O)c2ccc(S(=O)(=O)N(C)C)cc2)C2C=CS(=O)(=O)C2)cc1` (centres undefined), for which the B-score was -0.406 (inactive).

Turning to `CC(NC(=O)COC(=O)c1cc(=O)[nH]c2ccccc12)c1ccccc1` (centres undefined), the B-score is -0.0559 (inactive).

As to `CC(Nc1nc(N2CCOCC2)nc2ccccc12)c1ccccc1` (centres undefined), the B-score was -0.474 (inactive).

On to `COc1cc(NC(=O)COC(=O)c2cnc(C)cn2)c(C)cc1[N+](=O)[O-]`, for which the B-score is -0.377 (inactive).

Regarding `COc1cccc(NC(=O)COC(=O)CCOc2ccccc2OC)c1`, the B-score was 2.55 (inactive).

As for `CC(NC(=O)CC1SC(N)=NC1=O)c1ccccc1` (centres undefined), the B-score is 1.24 (active).

On to `COc1ccc(S(=O)(=O)N2CCCCCC2)cc1C(=O)OCC(=O)Nc1cc(C)on1`, for which the B-score was 0.559 (inactive).

Consider `O=c1c(-c2ccc3c(c2)OCCO3)c(C(F)(F)F)oc2cc(O)cc(O)c12`, for which the B-score was -5.2 (active).

Turning to `CCOCCCNCc1cc(Br)ccc1OCC`, the B-score is -0.61 (inactive).

Consider `CCCN(CC(=O)Nc1ccc(C(N)=O)cc1)CC(=O)Nc1ccccc1C`, for which the B-score is 2.09 (inactive).

As to `O=C(Nc1ncccn1)c1cccs1`, the B-score was 0.282 (inactive).

Regarding `Cc1cc(C)cc(NC(=O)COC(=O)c2cc(C)oc2C)c1`, the B-score is 0.675 (inactive).

Turning to `S=C(c1ccc(-c2ccccc2)o1)N1CCCCC1`, the B-score is -1.97 (inactive).

For the compound `CC(=O)n1c(C=Nc2ccccc2)c(O)c2ccccc21`, the B-score was -1.73 (inactive).

For the compound `COc1ccc(C(CC(=O)O)NC(=O)Cc2ccccc2)cc1` (centres undefined), the B-score was -0.208 (inactive).

`COc1ccc(C(C)=O)cc1CSc1nc2nc(C)cc(C)n2n1`: the B-score was 1.28 (inactive).

On to `O=C(Nc1ccccc1-c1ccccc1)c1cccs1`, for which the B-score is -3.72 (active).

As to `O=C(O)c1ccc(NC(=O)c2cccs2)cc1`, the B-score is -0.729 (inactive).

As for `Cc1cccn2c(=O)c3cc(C(=O)N4COCC4(C)C)n(C)c3nc12`, the B-score was -4.56 (active).

As to `CNc1nccc(-c2ccc(Cl)cc2)c1C#N`, the B-score was -3.41 (active).

`Cc1ccc(C)c(NC(=O)CCC(=O)N/N=C2/CC(=O)CC(C)(C)C2)c1`: the B-score was -0.197 (inactive).

Values taken from PubChem BioAssay AID1918 (Vanderbilt High Throughput Screening Facility, 2009).
